# Reference: PubChem BioAssay (NCI)
# This is part of a sample that, as a whole, favours compounds with a hit. Of some 79,000 tested, about 15% had one in any assay. Values without a mark were called inactive. The source made the active and inactive calls. No stated cut-off is given here; in the data, active means growth inhibition above about 70%; inactive means the rest.
# Legend:
# [1] = NCI Yeast Anticancer Drug Screen. Data for the rad50 strain (AID 155);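 further: 0% = growth of vehicle-only cultures of the same strain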; details: S. cerevisiae rad50 strain growth inhibition, active compounds read high
# How it was run: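 Relative growth inhibition (compound vs vehicle) was measured in yeast with a defined repair-gene alteration.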
# [2] = NCI Yeast Anticancer Drug Screen. Data for the mec2-1 strain (AID 157); details: S. cerevisiae mec2-1 strain, active compounds read high
# How it was run: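 mec2-1 yeast strain, carrying an alteration in DNA damage repair or cell cycle control, was exposed to compounds; growth inhibition was measured relative to vehicle-treated controls.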
# [3] = NCI Yeast Anticancer Drug Screen. Data for the sgs1 mgt1 strain (AID 161);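 further: 0% = growth of cultures given vehicle only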; details: S. cerevisiae sgs1 mgt1 strain, active compounds read high
# How it was run: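 Compounds are added to genetically altered yeast, and growth is compared with cultures given vehicle alone to give percent inhibition.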
# [4] = NCI Yeast Anticancer Drug Screen. Data for the cln2 rad14 strain (AID 165);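 further: 0% = growth equal to vehicle treated cultures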; details: S. cerevisiae cln2 rad14 strain, active compounds read high
# How it was run: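 Yeast carrying cln2 and rad14 alterations (cell cycle control and DNA damage repair) were exposed to compounds. Growth inhibition was measured against vehicle-treated controls.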
# [5] = NCI Yeast Anticancer Drug Screen. Data for the bub3 strain (AID 167); details: S. cerevisiae bub3 mutant strain, active compounds read high
# How it was run: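 Screening used yeast with an engineered genetic alteration affecting cell cycle control. Compound-exposed cultures were compared with vehicle cultures, and reduced growth was taken as inhibition.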
# [6] = NCI Yeast Anticancer Drug Screen. Data for the mlh1 rad18 strain (AID 175); details: S. cerevisiae mlh1 rad18 strain growth inhibition, active compounds read high
# How it was run: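 Growth inhibition of the yeast strain was measured after compound exposure and expressed relative to vehicle-treated controls. The strain carries defined defects in DNA damage repair.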
# [7] = at 5.0 µM (retest, dose inferred, filed as 0.5)
# [8] = at 50.0 µM (retest, dose inferred, filed as 5.0)
SMILES,"growth inhibition [1, 7]","growth inhibition [1, 8]",growth inhibition ([1]; at 50.0 µM),"growth inhibition [2, 7]","growth inhibition [2, 8]",growth inhibition ([2]; at 50.0 µM),"growth inhibition [3, 7]","growth inhibition [3, 8]",growth inhibition ([3]; at 50.0 µM),"growth inhibition [4, 7]","growth inhibition [4, 8]",growth inhibition ([4]; at 50.0 µM),"growth inhibition [5, 7] [%]","growth inhibition [5, 8]",growth inhibition ([5]; at 50.0 µM),"growth inhibition [6, 7]","growth inhibition [6, 8]",growth inhibition ([6]; at 50.0 µM)
CO[C@@]12[C@@H]3N[C@@H]3CN1C1=C(C(=O)C(N(C)c3ccc(O)cc3)=C(C)C1=O)[C@@H]2COC(N)=O,21%,64%,81.9% (active),24%,70% (active),76% (active),-7%,44%,68.4%,1%,62%,65%,-5,30%,53.2%,33%,96% (active),83.2% (active)
COc1cc([N+](=O)[O-])c2ncccc2c1[N+](=O)[O-],-1%,23%,85% (active),-5%,13%,52.4%,-2%,26%,74.5% (active),-5%,-9%,53.6%,-11,12%,39.4%,13%,45%,93.6% (active)
ClCCN1CCOCC1,95% (active),97% (active),98% (active),94% (active),99% (active),98.8% (active),89% (active),98% (active),98.3% (active),71% (active),98% (active),95.8% (active),34,98% (active),98.1% (active),91% (active),98% (active),98.8% (active)
O=C1N[C@H]2[C@H](O)[C@H](O)[C@@H](O)[C@H](O)[C@@H]2c2cc3c(c(O)c21)OCO3,12%,70% (active),69%,19%,70% (active),65.8%,17%,58%,67.2%,32%,66%,69%,19,60%,68.7%,26%,84% (active),58.2%
C1CCNCC1.O=C([CH-]C(=O)C(F)(F)F)c1ccc2c(c1)C(=O)c1ccccc1-2.O=C([CH-]C(=O)C(F)(F)F)c1ccc2c(c1)C(=O)c1ccccc1-2.O=C([CH-]C(=O)C(F)(F)F)c1ccc2c(c1)C(=O)c1ccccc1-2.O=C([CH-]C(=O)C(F)(F)F)c1ccc2c(c1)C(=O)c1ccccc1-2.[Eu+3],54%,79% (active),70.3% (active),42%,64%,20.2%,15%,58%,52.2%,54%,77% (active),61.5%,34,71% (active),52.2%,40%,69%,49.1%
